D3 ag: qHTS of D3 Dopamine Receptor Agonist: qHTS. D(3) dopamine receptor (Homo sapiens), P35462. D3R DiscoveRx beta-arrestin cells, luminescence, 90 min. max activation, %. actives 0.58% (n = 410,000); in the data active = max activation above about 30%
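Agonist-mode cell screen: cells plated at 1500/well and incubated overnight at 37 °C, then exposed to library compounds for 90 min at 37 °C. Detection reagent was added for 30–60 min at room temperature, and luminescence was read.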
D1 ag: Allosteric Agonists of the Human D1 Dopamine Receptor: qHTS; HEK293 T-REx D1 cells, calcium flux, agonist mode; actives 1% (n = 360,000); D(1A) dopamine receptor (Homo sapiens), P21728; activation, % at 2 µM; in the data active = activation above about 30%
Target sequence (P21728 whole entry, looked up): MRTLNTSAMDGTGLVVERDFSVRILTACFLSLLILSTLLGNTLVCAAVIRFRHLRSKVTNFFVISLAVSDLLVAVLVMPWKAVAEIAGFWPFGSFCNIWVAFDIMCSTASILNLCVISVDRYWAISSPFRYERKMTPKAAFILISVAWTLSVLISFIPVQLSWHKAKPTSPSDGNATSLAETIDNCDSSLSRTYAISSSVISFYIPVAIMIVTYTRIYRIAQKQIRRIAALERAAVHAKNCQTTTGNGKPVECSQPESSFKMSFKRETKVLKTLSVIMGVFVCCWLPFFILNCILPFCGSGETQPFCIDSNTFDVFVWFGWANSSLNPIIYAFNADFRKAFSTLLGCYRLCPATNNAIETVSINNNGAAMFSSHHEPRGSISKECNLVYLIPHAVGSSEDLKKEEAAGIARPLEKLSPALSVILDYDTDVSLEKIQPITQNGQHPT
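Agonism was scored from calcium flux recorded over 180 s (1 read/s) after pintool compound addition, following a 10-cycle baseline. Cells were inducible force-coupled HEK293 TREx D1, plated overnight at 30 C and loaded with no-wash calcium dye.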
D1 antagonist: Antagonist of Human D 1 Dopamine Receptor: qHTS; actives 3.2% (n = 360,000); activity change, negative = inhibition, % at 10 µM; AID 504652, 2011; HEK293 TREx D1 cells, calcium flux, dopamine EC80; hits give low values; D(1A) dopamine receptor (Homo sapiens), P21728; in the data active = activity change below about -30%
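Tetracycline-induced HEK293 T-REx cells with force-coupled D1 receptor were loaded with a no-wash calcium dye. Compound was added after a 10 s baseline and read kinetically for 180 s; EC80 dopamine was then added and calcium flux followed another 180 s.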
D1 potentiator: Potentiators of Human D1 Dopamine Receptor: qHTS. D(1A) dopamine receptor (Homo sapiens), P21728. HEK293 TREx D1 cells, calcium flux, dopamine EC20 potentiation. potentiation, % at 10 µM. actives 0.036% (n = 360,000). AID 504651, 2011; in the data active = potentiation above about 30%
D3 antag: qHTS of D3 Dopamine Receptor Antagonist: qHTS; D3R cells, DiscoveRx beta-arrestin luminescence, antagonist mode; hits give low values; max response, negative = inhibition, %; actives 2.5% (n = 360,000); in the data active = max response below about -50%; inconclusive = no clear call, values can overlap the other calls
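Cells plated overnight at 1500 cells/well, then exposed to library compounds with dopamine controls for 90 minutes at 37 degrees C. DiscoveRx reagent added for 30–60 minutes at room temperature; luminescence read, quantitative HTS format.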
A number is an active result; i = inactive; ? = inconclusive; nt = no result given; ! = not confirmed by another sample. A selection: hits, their analogues and other compounds. The true share with any hit is near 6%.

SMILES | D3 ag | D1 ag | D1 antagonist | D1 potentiator | D3 antag
CCOC(=O)c1cnc2ccccc2c1Nc1cccc(OC)c1 | i | i | -35 | i | nt
COC(=O)c1cc(NC(=O)Nc2ccccc2)ccc1Cl | i | 41.3 | -53.5 | i | i
CN(C)c1ccc(Nc2ccc([N+](=O)[O-])cn2)cc1 | i | i | i | i | -60
Cc1ccccc1NC(=O)/C=C/c1ccc([N+](=O)[O-])s1 | i | i | i | i | -51
COc1ccc(N(C(=O)c2cccc(C)c2)S(=O)(=O)c2ccc(C)cc2)cc1 | i | i | i | i | nt
CCOc1ccccc1N(CC)C(=O)c1cc2c(=O)n(CC)c3ccccc3c2s1 | i | i | i | i | nt
Cc1cccc(N2CCN(C(=O)c3c4c(nc5ccccc35)C(=O)N(C3CCCCC3)C4)CC2)c1C | i | i | i | i | nt
OC(c1cc(-c2ccc(Cl)cc2)nc2ccccc12)C1CCCCN1 (centres undefined) | i | i | i | i | i
COc1cccc(C(=O)Nc2ccccc2OCc2cc(=O)n3cc(C)ccc3n2)c1 | i | i | i | i | nt
COc1cccc(NC(=O)CSc2nc3ccccc3c(=O)n2C)c1 | i | 50 | i | i | i
Cc1ccc(CNC(=O)Cn2cc(S(=O)(=O)Cc3cccc(Cl)c3)c3ccccc32)cc1 | i | i | i | i | nt
O=c1c2cccc3c(N4CCOCC4)ccc(c32)c2nc3ccccc3n12 | nt | 72 | i | i | nt
O=C1C(Cl)=C(N2CCN(c3ccccc3[N+](=O)[O-])CC2)C(=O)c2ccccc21 | i | i | i | i | -60
Cc1cc2ccccc2c(=O)n1CC(=O)NCC(=O)N1CCN(c2ccccc2)CC1 | i | i | i | i | -52
Clc1ccc(-c2nc(Cc3ccccc3)no2)cc1 | i | i | i | i | i
Cc1cc(C)c(Cn2c(CCNC(=O)c3ccco3)nc3ccccc32)c(C)c1 | i | i | i | i | nt
O=C(O)c1ccc(S(=O)(=O)N[C@H](Cc2ccc(O)cc2)C(=O)O)cc1 | nt | i | i | i | nt
O=[N+]([O-])c1ccc(-c2ccc(/C=N/Nc3nc(NCc4ccccc4)nc(N4CCOCC4)n3)o2)cc1 | i | 73.6 | i | i | i
COc1ccccc1CNC(=O)CN1C(=O)COc2ccc(S(=O)(=O)Nc3ccccc3)cc21 | i | i | i | i | nt
O=C(Nc1ccc2nc(SCC(=O)N3CCOCC3)sc2c1)c1ccc(F)cc1 | i | i | i | i | nt
O=C(CCc1ccccc1)N/N=C\c1cc2c(cc1Br)OCO2 | i | i | -31 | i | i
CCOC(=O)c1cnc2ccc(OCC)cc2c1Nc1ccc(OCc2ccccc2Cl)cc1 | i | i | i | i | nt
Nc1nc(-c2ccccn2)nc(N)c1Cc1ccc(Cl)cc1Cl | i | 34 | i | 51 | i
COc1ccc(CCNC(=O)C2CCC(C(C)(C)C)CC2)cc1OC (centres undefined) | i | i | -63.0 | i | i
COc1cc(CNC(C)(C)CO)cc(Br)c1OCc1ccc(Cl)cc1Cl | i | i | i | i | i
SMILES | D3 ag | D1 ag | D1 antagonist | D1 potentiator | D3 antag
O=C(Cn1cnc2c(cnn2-c2ccc(Cl)cc2)c1=O)N1CCN(c2ccccc2)CC1 | i | i | -32 | i | i
Cc1ccc(CCNC(=O)CN2C(=O)COc3ccc(S(=O)(=O)N4CCCCCC4)cc32)cc1 | i | i | i | i | nt
C[C@@H]1COC(=O)[C@H](Cc2ccc(F)cc2)C/C=C\C[C@@H](CC(=O)NCCO)C(=O)N1 | 37 | nt | nt | nt | i
CO[C@@H]1CN(C)C(=O)c2cc(NC(=O)NC3CCCCC3)ccc2OC[C@@H](C)N(CC2CCOCC2)C[C@@H]1C | i | nt | nt | nt | -60
Cc1ccc(C(CNS(=O)(=O)c2ccc(Cl)cc2)N2CCN(C)CC2)cc1 (centres undefined) | i | 43 | -34 | i | i
Cc1ccc2nc(COc3ccccc3NC(=O)C(C)(C)C)cc(=O)n2c1 | i | i | i | i | nt
COc1ccnc(N2CCN(c3cccc(C(F)(F)F)c3)CC2)c1C#N | i | i | i | i | i
O=c1c2cc(NC(=S)NCCCN3CCC(Cc4ccccc4)CC3)ccc2nc2n1CCCCC2 | i | 46 | -41 | i | -94
COc1ccc(CN2CC34C=CC(O3)C(C(=O)O)C4C2=O)cc1 (centres undefined) | i | i | -57.6 | nt | i
O=C(NC(=S)Nc1nc(-c2cccc([N+](=O)[O-])c2)cs1)c1ccccc1Cl | i | i | i | i | i
